Screen size: about 190,000 compounds; about 810 (0.43%) were called active. No stated cut-off is given here; in the data, active means inhibition above about 50%; inactive means the rest. The list comes from a sample in which actives are over-represented; it also holds similar structures and randomly drawn compounds.
What follows are molecules tested against Mannose-6-phosphate isomerase (Homo sapiens) (UniProt P34949) (assay: MPI enzyme activity inhibition – biochemical, fluorescence intensity, coupled assay, primary screen (AID 1209;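 further: plate controls were DMSO vehicle for no effect and wells lacking substrate for full effect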)). Conditions: purified PMI enzyme, at 20 µM, hits give high values.
Mannose-6-phosphate isomerase (Homo sapiens), sequence (P34949 whole entry, looked up): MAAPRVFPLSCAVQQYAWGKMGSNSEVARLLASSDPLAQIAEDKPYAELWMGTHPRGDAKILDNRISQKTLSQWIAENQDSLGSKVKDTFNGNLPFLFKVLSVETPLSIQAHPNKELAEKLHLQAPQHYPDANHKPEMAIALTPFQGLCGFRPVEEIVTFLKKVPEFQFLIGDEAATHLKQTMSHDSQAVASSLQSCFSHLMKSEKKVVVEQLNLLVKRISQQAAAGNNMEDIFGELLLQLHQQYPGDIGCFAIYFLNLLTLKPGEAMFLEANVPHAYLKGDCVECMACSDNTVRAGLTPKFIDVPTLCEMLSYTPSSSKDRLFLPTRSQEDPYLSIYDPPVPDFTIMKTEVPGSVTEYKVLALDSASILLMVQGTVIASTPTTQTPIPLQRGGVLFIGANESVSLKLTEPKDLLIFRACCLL
For `COC(=O)c1ccc(-n2c(C)cc(C(=O)COC(=O)CC3Sc4ccccc4NC3=O)c2C)cc1` (centres undefined), the inhibition was 3.1% (inactive). `COc1cccc(NC(=S)N2CCN(c3ccccn3)CC2)c1` was tested, and the inhibition was 12.3% (inactive). For `COc1ccc(OC)c(C2CC(=O)N3CN(c4cccc(Cl)c4C)CSC3=C2C#N)c1` (centres undefined), the inhibition was 46.9% (inactive). `CN(C)S(=O)(=O)c1cccc(N2C(=O)CC3(CCCCC3)CC2=O)c1` was tested, and the inhibition was 2% (inactive). With `COc1ccc(C(=O)Nc2sc3c(c2C#N)CCN(C(C)=O)C3)cc1` the inhibition was 5.9% (inactive). For `O=C(Nc1nc(-c2ccncc2)cs1)C1COc2ccccc2O1` (centres undefined), the inhibition was 61.7% (active). For `CCC(C)(C)NC(=O)CN(Cc1ccc2c(c1)OCO2)C(=O)CCC(=O)Nc1nccs1`, the inhibition was -5% (inactive). `CCN(C(=O)c1cn(CC)c(=O)c2cc(OC)c(OC)cc12)c1ccccc1C` was tested, and the inhibition was 5.3% (inactive). With `CCOc1cc(C2CC(=O)N3CN(C4CCCCC4)CSC3=C2C#N)ccc1O` (centres undefined) the inhibition was 54.5% (active). In the case of `O=C(Nn1cnnc1)c1ccc(Br)s1`, the inhibition was -17.3% (inactive). `S=C(Nc1ccc2cn[nH]c2c1)Nc1ccccc1Cl` was tested, and the inhibition was 14.1% (inactive). `CC1(C)CC(=O)C(C2=NC(C)(C)Cc3ccccc32)=C(O)C1` was tested, and the inhibition was -4% (inactive). With `COC(=O)c1sc(=S)n(-c2ccccc2OC)c1N` the inhibition was 0.3% (inactive). In the case of `CC1CCCN(CCC(=O)Nc2ccc(Br)cc2)C1` (centres undefined), the inhibition was -13.4% (inactive). For `O=[N+]([O-])c1ccc(N/N=C/c2ccc(O)c(O)c2O)c(S(=O)(=O)N2CCOCC2)c1`, the inhibition was 82.3% (active). For `CC(C)n1nc(C(=O)Nc2nnc(SCc3c(Cl)cccc3Cl)s2)c2ccccc2c1=O`, the inhibition was 7.2% (inactive). For `COc1ccc(NC(=S)N/N=C2\CC(C)(C)Oc3ccc(O)cc32)cc1`, the inhibition was 5.4% (inactive). `Cc1ccc(C(=O)c2ccccc2C(=O)OCC(=O)NCC2CCCO2)cc1` (centres undefined) was tested, and the inhibition was 1.4% (inactive). With `Cc1cc(C)cc(N2C(=O)c3nccnc3C2=O)c1` the inhibition was 1.6% (inactive). With `O=C(CCn1ccnc1)Nc1ccc2ccccc2c1` the inhibition was 13.1% (inactive). For `COc1ccc(CNC(=O)CCCNS(=O)(=O)c2cccc3nonc23)cc1`, the inhibition was 13% (inactive). For `CNC[C@H](O)c1cccc(O)c1`, the inhibition was -1.6% (inactive). With `C=CCn1c2[n+](c3ccccc3c1=O)CCCCC2` the inhibition was 66.2% (active). For `CCN(CC)c1ccc(/C=N/N2CCOCC2)c(O)c1`, the inhibition was 19.6% (inactive). In the case of `CC(=O)N1CCc2cc(S(=O)(=O)CCC(=O)N3CCc4ccccc4C3)ccc21`, the inhibition was -7.9% (inactive). For `Cc1ccccc1NC(=O)C(NS(=O)(=O)c1ccc2c(c1)c(=O)n(C)c(=O)n2C)c1ccccc1` (centres undefined), the inhibition was -1.4% (inactive). For `Oc1ccc(C=Nc2cccc3ncccc23)c(O)c1`, the inhibition was 46.8% (inactive). For `Cc1cc(C(=O)N/N=C/c2cccc([N+](=O)[O-])c2O)n[nH]1`, the inhibition was 52.3% (active). For `Cc1cc([N+](=O)[O-])nn1CCCC(=O)Nc1sc2c(c1C(N)=O)CCC(C)C2` (centres undefined), the inhibition was 9.5% (inactive). With `C1=C(c2ccc(-c3ccccc3)cc2)Nc2ncnn2C1c1ccco1` (centres undefined) the inhibition was 52.3% (active). With `O=c1c(-c2ccc(O)cc2)coc2cc(OC3OC(CO)C(O)C(O)C3O)ccc12` (centres undefined) the inhibition was -7.2% (inactive). In the case of `CO[C@H]1C=CO[C@@]2(C)Oc3c(C)c(O)c4c(O)c(c(C=NN5CCN(C)CC5)c(O)c4c3C2=O)NC(=O)C(C)=CC=C[C@H](C)[C@H](O)[C@@H](C)[C@@H](O)[C@@H](C)[C@H](OC(C)=O)[C@@H]1C`, the inhibition was 7% (inactive). With `O=C(O)C1Sc2[nH]c(=O)sc2C2c3ccc(O)cc3OC(=O)C12` (centres undefined) the inhibition was 24.3% (inactive). `CC(C)(C)c1ccc(C(=O)NNC(=S)NCC2CCCO2)cc1` (centres undefined) was tested, and the inhibition was -0.9% (inactive). With `O=C(NC1CCSC1=O)C1CCCCC1` (centres undefined) the inhibition was -2.2% (inactive). For `C[N+]1(CC#CC(O)(c2ccccc2)c2ccccc2)CCCC1`, the inhibition was 21.6% (inactive). In the case of `CCOC(=O)c1c(N)sc(C(=O)Nc2ccccc2F)c1C`, the inhibition was 11.6% (inactive). `COc1cc(OC)cc(C(=O)NNC(=S)Nc2ccc(S(N)(=O)=O)cc2)c1` was tested, and the inhibition was -10.4% (inactive). In the case of `O=C(COc1ccc(C(=O)NCCc2ccccc2)cc1)Nc1ccccc1`, the inhibition was 9.8% (inactive). For `Cc1oc2cc(O)ccc2c(=O)c1-c1cnn(-c2ccccc2)c1`, the inhibition was -5.2% (inactive). With `NS(=O)(=O)c1ccc(NC(=S)NCc2ccco2)cc1` the inhibition was 55.4% (active). For `O=C(CSc1n[nH]c(-c2cccs2)n1)N1CCN(S(=O)(=O)c2ccccc2)CC1`, the inhibition was 8.5% (inactive). In the case of `O=C(COc1ccccc1Cl)NC(=S)Nc1ccc(CN2CCOCC2)cc1`, the inhibition was 17.4% (inactive). In the case of `Cc1nn(CC(=O)NCCc2ccccc2)c(C)c1[N+](=O)[O-]`, the inhibition was 2.6% (inactive). For `Cc1ccccc1NC(=O)C1c2cccc[n+]2CC(=O)N1Cc1ccc2c(c1)OCO2` (centres undefined), the inhibition was -17.8% (inactive). For `Cc1cc(OC(C)C(N)=O)nc(-c2ccccc2)n1` (centres undefined), the inhibition was -14.2% (inactive). `CC(=O)Nc1cc(OC(C)=O)c2nonc2c1OC(C)=O` was tested, and the inhibition was 83.9% (active). `CN(c1nnc(N)s1)C1CCCCC1` was tested, and the inhibition was -8.5% (inactive). For `CCN1CCN(C(c2cccc(OC)c2)c2sc3nc(C)nn3c2O)CC1` (centres undefined), the inhibition was 2.4% (inactive). `CC(=O)N1C(=O)/C(=C2\SC(=S)N(c3c(C)n(C)n(-c4ccccc4)c3=O)C2=O)c2ccccc21` was tested, and the inhibition was 64.9% (active). With `Cc1ccc(N(C(=O)c2cc3ccccc3oc2=O)C2C=CS(=O)(=O)C2)cc1` (centres undefined) the inhibition was 13.3% (inactive). `O=C(CSc1ccc(-c2ccccn2)nn1)c1ccccc1` was tested, and the inhibition was -14.4% (inactive). For `Cc1snc(SCC(=O)c2ccc(Cl)cc2)c1C#N`, the inhibition was 56.7% (active). With `COc1cc(-c2nnc(SCc3cc(=O)oc4cc(C)ccc34)o2)cc(OC)c1OC` the inhibition was 12.5% (inactive). `N#CC1=C2SCN(Cc3ccco3)CN2C(=O)CC1c1ccc(Cl)cc1` (centres undefined) was tested, and the inhibition was 28.7% (inactive). In the case of `O=C(OCC(CO)OC(CO)n1ccc(=O)[nH]c1=O)c1ccccc1` (centres undefined), the inhibition was 7.7% (inactive). `O=[N+]([O-])c1cc(Cl)c2cccnc2c1O` was tested, and the inhibition was 14.6% (inactive). With `COc1cc(C2NC(=O)NC(C)=C2C(=O)OC(C)C)ccc1OC(=O)c1ccco1` (centres undefined) the inhibition was 1% (inactive). With `Cc1cc(N2CCOCC2)nc2ccc(NC(=S)N3CCN(c4ccccc4)CC3)cc12` the inhibition was 22.5% (inactive). `CCOC(=O)c1c(C)oc2c1c(C=NCCC(=O)O)c(O)c1ccccc12` was tested, and the inhibition was 77.4% (active). `CC1(C)Oc2cc(N)c([N+](=O)[O-])cc2O1` was tested, and the inhibition was 17.5% (inactive). For `COc1ccc(/C=C/C(=O)OCC(=O)Nc2c(C)cccc2C)cc1`, the inhibition was -7.6% (inactive). For `CCc1nnc(NC(=O)c2ccc(S(=O)(=O)N3CCN(Cc4ccccc4)CC3)cc2)s1`, the inhibition was -1.5% (inactive). For `CC(c1nc2ccccc2o1)N1C(=O)c2ccccc2C1=O` (centres undefined), the inhibition was 66.9% (active). With `COc1ccc(/C=N/NC(=O)c2nn(-c3ccccc3)c(=O)c3c(N)scc23)cc1` the inhibition was 60.7% (active). For `CCOc1ccc(NC(=S)Nc2ccc(OCC)cc2)cc1`, the inhibition was 7.6% (inactive). With `N#CCCN(C(=O)CSc1ccc2c(c1)OCCO2)c1ccccc1` the inhibition was 3.1% (inactive). In the case of `O=C(NCCCn1ccnc1)c1cc(-c2ccc(Br)cc2)on1`, the inhibition was -3.5% (inactive). In the case of `CCc1ccc(NC(=O)c2ccccc2SC)cc1`, the inhibition was 7.2% (inactive). For `COc1ccc2c(c1)CC/C(=C/c1ccco1)C2=O`, the inhibition was 33.2% (inactive). With `CC(=O)Nc1ccc(C)c([N+](=O)[O-])c1` the inhibition was -6.2% (inactive). In the case of `CCCn1c(NCc2ccco2)nc2c1c(=O)n(C)c(=O)n2C`, the inhibition was -8.2% (inactive). In the case of `Cc1nn(CC(=O)NNC(=S)Nc2ccccc2)c(C)c1[N+](=O)[O-]`, the inhibition was 0% (inactive). For `CCOc1ccc(S(=O)(=O)NCc2ccccc2)cc1C(N)=O`, the inhibition was 8.4% (inactive). `CCOc1cc(-c2nc(-c3ccccc3)c(-c3cc([N+](=O)[O-])ccc3C)[nH]2)ccc1O` was tested, and the inhibition was 14.4% (inactive). With `Cc1ccc(C(C(=O)NC2CCCCC2)N2CCC3(CC2)OCCO3)cc1` (centres undefined) the inhibition was 1.6% (inactive). `COCCCNC(=S)N1CCN(c2ccc([N+](=O)[O-])cc2)CC1` was tested, and the inhibition was 5% (inactive). In the case of `CCc1cc(N2CCOCC2)cc2c1[nH]c1ccccc12`, the inhibition was 55.4% (active). For `O=C(CCc1ccccc1)Nc1ccc(N2CCOCC2)c(Cl)c1`, the inhibition was 11.3% (inactive). With `CC(=O)c1ccc(N(C(=O)c2ccco2)C(C(=O)NC2CCCC2)c2ccc(N3CCOCC3)cc2)cc1` (centres undefined) the inhibition was 6.3% (inactive). With `Clc1ccccc1-c1nn2c(COc3ccccc3)nnc2s1` the inhibition was 9.4% (inactive). `COCCn1c(Cc2ccccc2)nnc1SCC(=O)Nc1cc(C)on1` was tested, and the inhibition was 3.8% (inactive). For `COc1ccc(/C=C(\C#N)C(=O)OCC(=O)NCc2ccccc2)cc1`, the inhibition was 0.9% (inactive). With `C=CCNc1nc(NCc2ccccc2)c(C#N)c2c1CN(C)CC2` the inhibition was 54.4% (active). With `S=c1sc2c(Cl)ncnc2n1-c1ccccc1` the inhibition was -30.4% (inactive). With `CN(C)c1ccc(/C=C/C=N/Nc2nc(N3CCOCC3)nc(N3CCOCC3)n2)cc1` the inhibition was 7.3% (inactive). `CN(C)C=Nc1c(Br)cc(Br)c2nonc12` was tested, and the inhibition was 70.8% (active). For `Cc1ncc(CO)c(/C=N/NC(=O)c2ccc(O)cc2)c1O`, the inhibition was 3.5% (inactive). `Cn1c(=O)n(C)c2cc([N+](=O)[O-])c(N3CCN(S(C)(=O)=O)CC3)cc21` was tested, and the inhibition was -6.6% (inactive). `CSc1nc(=NC(C)=O)ss1` was tested, and the inhibition was 54.4% (active). With `O=c1[nH]c2cc3c(cc2cc1CN(Cc1cccnc1)C(=S)NCc1ccco1)OCCO3` the inhibition was 59.7% (active). With `CCCc1cc(C(=O)Cc2ccc(C(=O)OCC)o2)c(O)cc1O` the inhibition was -21.9% (inactive). `CSC1=N/C(=C\c2cccc(F)c2)C(=O)S1` was tested, and the inhibition was -4.9% (inactive). `O=C(Nc1nccs1)NC1CCCCC1` was tested, and the inhibition was -3% (inactive). For `CCCC[n+]1c(C)sc2cc(OC)ccc21`, the inhibition was 16.5% (inactive). With `CC[n+]1c(C)sc2cc(OC)ccc21` the inhibition was 73.9% (active). `O=C(O[C@@H]1OC2COC(=O)c3cc(O)c(O)c(O)c3-c3c(cc(O)c(O)c3O)C(=O)O[C@@H]([C@H]1O)[C@@H]2O)c1cc(O)c(O)c(O)c1` was tested, and the inhibition was 49.1% (inactive). For `O=C(Nc1cc(S(=O)(=O)N2CCOCC2)ccc1N1CCCCC1)c1cc(-c2ccccn2)nc2ccccc12`, the inhibition was 52.8% (active). With `COCc1[nH]nc2c1C(c1ccc(OC)c(OC)c1)C(C#N)=C(N)O2` (centres undefined) the inhibition was 2% (inactive).
